Targets with a hit are over-represented here; the source holds about 7,900 in all. About 0.6% of all pairs of compound and target were hits. Unmarked numbers belong to inactive results.

Common to all, as to assay: log2 fold change, soluble protein after heating vs DMSO (PISA); higher = thermal stabilisation; K562 cells, 10 uM, 30 min; active = over 0.2 and 3.5 SD of the protein, either way, in both replicates (recomputed)
Compound in experiment [1]: Cc1ccc(NC(=O)c2ccc(CN3CC[C@H](N(C)C)C3)c(C(F)(F)F)c2)cc1Nc1nccc(-c2cncnc2)n1 [bafetinib]
A digest of the protocol:
(§1)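 Aliquots of K562 cells (2×10^6 cells/mL) treated with 10 μM compound for 30 min were heated for 3 min over 48°C-58°C. After pooling and extraction in PBS with 0.5% NP-40 at 4°C, soluble protein from a 21,000xg, 90 min spin was quantified by TMTpro 16plex LC-MS/MS with channel sums equalised. Thermal stability is expressed against control samples, from duplicates, as a log2 fold change.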

Compound in experiment [2]: Cc1cccc(CC(=O)N2CCc3c2ccc(-c2cn(C)c4ncnc(N)c24)c3F)n1
The essentials:
as §1

Compound in experiment [3]: Cc1cn(-c2cc(NC(=O)c3ccc(C)c(Nc4nccc(-c5cccnc5)n4)c3)cc(C(F)(F)F)c2)cn1 [nilotinib]
The essentials:
as §1

Compound in experiment [4]: Cc1nc(Nc2n[nH]c3c2CN(C(=O)N[C@H](CN(C)C)c2ccccc2)C3(C)C)c2sccc2n1
The essentials:
as §1

Compound in experiment [5]: Cc1nc(Nc2ncc(C(=O)Nc3c(C)cccc3Cl)s2)cc(N2CCN(CCO)CC2)n1 [dasatinib]
A digest of the protocol:
as §1

Compound in experiment [6]: Cc1ncc(-c2ccnc(Nc3ccc(S(C)(=O)=O)cc3)n2)n1C(C)C
A digest of the protocol: as §1

Compound in experiment [7]: Cn1cc(-c2ccc3c(c2)CCN3C(=O)Cc2cccc(C(F)(F)F)c2)c2c(N)ncnc21
A digest of the protocol: as §1

Compound in experiment [8]: Cn1cc(-c2ccc3nnc(C(F)(F)c4ccc5ncccc5c4)n3n2)cn1
The essentials:
as §1

Compound in experiment [9]: Cn1cncc1[C@@](N)(c1ccc(Cl)cc1)c1ccc2c(c1)c(-c1cccc(Cl)c1)cc(=O)n2C [tipifarnib]
A digest of the protocol:
as §1

Compound in experiment [10]: FC(F)(F)c1ccc(/C=C/c2nc(COc3ccc(CCCCn4ccnn4)cc3)co2)cc1 [mubritinib]
The essentials: as §1

Compound in experiment [11]: NC(=O)Nc1cc(-c2cccc(F)c2)sc1C(=O)N[C@H]1CCCNC1
A digest of the protocol:
as §1

Compound in experiment [12]: NC(=O)c1cnc(N[C@@H]2CCCC[C@@H]2N)nc1Nc1cccc(-n2nccn2)c1
A digest of the protocol:
as §1

Compound in experiment [13]: NC1(c2ccc(-c3nc4ccn5c(=O)[nH]nc5c4cc3-c3ccccc3)cc2)CCC1
The essentials: as §1

Compound in experiment [14]: NCC(=O)Nc1ccc(-n2nc(C(F)(F)F)cc2-c2ccc3c(ccc4ccccc43)c2)cc1
The essentials: as §1

Compound in experiment [15]: Nc1ccccc1NC(=O)c1ccc(CNC(=O)OCc2cccnc2)cc1 [entinostat]
A digest of the protocol: as §1

Compound in experiment [16]: O=C(CCCCCCC(=O)Nc1ccccc1)NO [vorinostat]
The essentials:
as §1

Compound in experiment [17]: O=C(CCCCCCNC(=O)c1cnc(N(c2ccccc2)c2ccccc2Cl)nc1)NO [citarinostat]
The essentials:
as §1

Compound in experiment [18]: O=C(O)c1ccc2c(c1)nc(Nc1cccc(Cl)c1)c1ccncc12 [silmitasertib]
The essentials:
as §1

Compound in experiment [19]: O=C1NC(=O)C(c2cnc3ccccn23)=C1c1cn2c3c(cc(F)cc13)CN(C(=O)N1CCCCC1)CC2
A digest of the protocol:
as §1

Compound in experiment [20]: c1cc(OCCN2CCCCC2)cc(-c2n[nH]c3ccc(-c4nnc[nH]4)cc23)c1
The essentials: as §1

Sequence of UniProt Q15061 (Q15061 whole entry, looked up): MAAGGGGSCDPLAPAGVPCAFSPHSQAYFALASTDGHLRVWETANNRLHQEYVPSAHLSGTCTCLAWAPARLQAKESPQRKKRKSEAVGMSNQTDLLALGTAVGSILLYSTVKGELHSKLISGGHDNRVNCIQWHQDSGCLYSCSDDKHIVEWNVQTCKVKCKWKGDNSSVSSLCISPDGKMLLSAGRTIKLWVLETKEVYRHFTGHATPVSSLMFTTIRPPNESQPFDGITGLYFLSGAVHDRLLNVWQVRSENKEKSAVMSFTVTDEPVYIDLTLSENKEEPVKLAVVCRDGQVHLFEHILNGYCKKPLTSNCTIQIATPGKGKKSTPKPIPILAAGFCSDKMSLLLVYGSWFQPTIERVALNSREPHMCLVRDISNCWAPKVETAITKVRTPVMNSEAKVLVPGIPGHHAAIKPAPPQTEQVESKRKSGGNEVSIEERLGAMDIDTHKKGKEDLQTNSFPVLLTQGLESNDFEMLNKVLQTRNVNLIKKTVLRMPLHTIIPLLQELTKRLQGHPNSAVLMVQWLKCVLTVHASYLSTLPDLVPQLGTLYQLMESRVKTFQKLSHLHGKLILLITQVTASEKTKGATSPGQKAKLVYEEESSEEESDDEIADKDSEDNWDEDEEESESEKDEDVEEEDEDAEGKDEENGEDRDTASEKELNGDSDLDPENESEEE
Sequence of UniProt O75674 (O75674 whole entry, looked up): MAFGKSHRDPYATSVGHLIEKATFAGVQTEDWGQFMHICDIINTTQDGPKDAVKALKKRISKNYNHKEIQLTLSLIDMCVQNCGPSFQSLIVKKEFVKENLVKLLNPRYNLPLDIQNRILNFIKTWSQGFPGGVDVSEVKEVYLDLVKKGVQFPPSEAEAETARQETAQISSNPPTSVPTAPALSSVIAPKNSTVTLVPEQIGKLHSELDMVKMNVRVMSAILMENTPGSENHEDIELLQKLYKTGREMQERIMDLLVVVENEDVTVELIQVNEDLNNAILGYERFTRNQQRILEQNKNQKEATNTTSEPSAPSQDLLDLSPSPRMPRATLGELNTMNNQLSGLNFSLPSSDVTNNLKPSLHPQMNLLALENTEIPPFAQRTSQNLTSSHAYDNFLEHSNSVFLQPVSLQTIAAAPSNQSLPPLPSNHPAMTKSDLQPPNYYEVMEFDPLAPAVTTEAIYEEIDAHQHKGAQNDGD
Sequence of UniProt Q9Y5L0 (Q9Y5L0 whole entry, looked up): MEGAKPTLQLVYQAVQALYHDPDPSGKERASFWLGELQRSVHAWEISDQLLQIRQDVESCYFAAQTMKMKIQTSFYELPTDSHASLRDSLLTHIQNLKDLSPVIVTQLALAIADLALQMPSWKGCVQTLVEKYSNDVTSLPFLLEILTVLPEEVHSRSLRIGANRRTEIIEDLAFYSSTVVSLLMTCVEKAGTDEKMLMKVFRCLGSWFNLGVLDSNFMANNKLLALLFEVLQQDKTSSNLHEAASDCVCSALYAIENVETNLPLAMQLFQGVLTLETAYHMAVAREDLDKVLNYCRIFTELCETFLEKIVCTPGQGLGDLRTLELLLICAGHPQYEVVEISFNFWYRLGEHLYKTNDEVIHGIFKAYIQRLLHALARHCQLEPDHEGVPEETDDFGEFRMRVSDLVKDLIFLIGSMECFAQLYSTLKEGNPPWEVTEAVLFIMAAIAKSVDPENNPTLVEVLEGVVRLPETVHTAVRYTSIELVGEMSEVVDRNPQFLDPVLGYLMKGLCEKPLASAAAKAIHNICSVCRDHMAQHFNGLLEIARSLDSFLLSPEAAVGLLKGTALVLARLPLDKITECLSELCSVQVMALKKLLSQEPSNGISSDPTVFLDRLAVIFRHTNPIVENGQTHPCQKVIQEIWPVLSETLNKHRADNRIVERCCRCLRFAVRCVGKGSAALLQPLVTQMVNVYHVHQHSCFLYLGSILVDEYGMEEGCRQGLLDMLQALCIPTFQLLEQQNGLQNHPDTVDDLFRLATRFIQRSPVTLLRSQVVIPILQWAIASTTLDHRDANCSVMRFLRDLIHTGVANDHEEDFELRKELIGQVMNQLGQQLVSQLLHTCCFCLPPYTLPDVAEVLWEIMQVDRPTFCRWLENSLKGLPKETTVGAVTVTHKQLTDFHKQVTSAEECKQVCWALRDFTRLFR
Sequence of UniProt Q5R3I4 (Q5R3I4 whole entry, looked up): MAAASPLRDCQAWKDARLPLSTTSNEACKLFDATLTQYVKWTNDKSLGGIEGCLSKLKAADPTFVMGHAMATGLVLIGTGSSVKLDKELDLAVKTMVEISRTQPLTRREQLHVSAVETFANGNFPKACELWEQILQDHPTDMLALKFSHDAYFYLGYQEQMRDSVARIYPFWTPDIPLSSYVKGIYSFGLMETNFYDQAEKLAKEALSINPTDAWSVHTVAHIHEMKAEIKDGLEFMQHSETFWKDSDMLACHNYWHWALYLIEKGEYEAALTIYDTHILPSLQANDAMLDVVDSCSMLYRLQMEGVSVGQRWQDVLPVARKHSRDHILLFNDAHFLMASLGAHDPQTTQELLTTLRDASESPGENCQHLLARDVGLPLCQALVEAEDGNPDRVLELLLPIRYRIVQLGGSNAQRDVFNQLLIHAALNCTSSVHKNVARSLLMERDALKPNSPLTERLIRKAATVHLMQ
Sequence of UniProt P28908 (P28908 whole entry, looked up): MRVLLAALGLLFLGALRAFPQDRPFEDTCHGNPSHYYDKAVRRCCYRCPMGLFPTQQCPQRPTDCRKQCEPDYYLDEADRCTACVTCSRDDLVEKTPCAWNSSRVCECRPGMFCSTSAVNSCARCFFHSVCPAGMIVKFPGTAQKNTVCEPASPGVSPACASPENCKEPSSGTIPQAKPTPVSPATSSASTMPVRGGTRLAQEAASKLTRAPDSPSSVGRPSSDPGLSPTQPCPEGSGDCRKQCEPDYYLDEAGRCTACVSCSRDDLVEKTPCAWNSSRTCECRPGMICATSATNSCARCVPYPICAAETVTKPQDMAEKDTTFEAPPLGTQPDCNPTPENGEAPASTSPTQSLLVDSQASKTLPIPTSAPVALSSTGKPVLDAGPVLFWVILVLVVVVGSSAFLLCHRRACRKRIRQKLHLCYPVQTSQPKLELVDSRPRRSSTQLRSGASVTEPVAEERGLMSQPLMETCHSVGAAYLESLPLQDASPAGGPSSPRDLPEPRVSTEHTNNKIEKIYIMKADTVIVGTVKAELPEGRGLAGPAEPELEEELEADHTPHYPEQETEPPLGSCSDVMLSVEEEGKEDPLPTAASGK
Sequence of UniProt Q9NP79 (Q9NP79 whole entry, looked up): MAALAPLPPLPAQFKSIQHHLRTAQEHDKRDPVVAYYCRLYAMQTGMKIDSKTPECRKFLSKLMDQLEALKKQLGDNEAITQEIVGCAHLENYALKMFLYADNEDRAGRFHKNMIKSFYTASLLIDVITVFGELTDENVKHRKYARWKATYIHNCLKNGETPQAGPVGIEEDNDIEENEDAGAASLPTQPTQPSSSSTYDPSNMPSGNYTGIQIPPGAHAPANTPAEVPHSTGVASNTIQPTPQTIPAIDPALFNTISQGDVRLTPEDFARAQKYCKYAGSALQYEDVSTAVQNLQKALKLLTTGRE
Sequence of UniProt P21796 (P21796 whole entry, looked up): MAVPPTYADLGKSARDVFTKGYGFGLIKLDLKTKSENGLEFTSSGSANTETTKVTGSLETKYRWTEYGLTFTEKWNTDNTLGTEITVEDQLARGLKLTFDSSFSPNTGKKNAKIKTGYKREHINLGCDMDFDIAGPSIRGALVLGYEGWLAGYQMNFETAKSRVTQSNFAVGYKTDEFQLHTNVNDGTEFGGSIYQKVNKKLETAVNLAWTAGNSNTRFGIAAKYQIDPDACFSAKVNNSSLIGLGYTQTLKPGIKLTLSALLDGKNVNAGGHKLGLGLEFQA

For the target TNPO3 (UniProt Q9Y5L0), the log2 fold change in [1] is -0.057; in [2], 0.041; in experiment [3], -0.052; in experiment [4], -0.123; in experiment [5], -0.103; in experiment [6] it was -0.028. Besides, the log2 fold change was -0.001 in [7]; -0.014 in [8]; -0.121 in experiment [9]; 0.061 in experiment [10]; 0.026 in experiment [11]; -0.018 in experiment [12]. Also, the log2 fold change in [13] is -0.221 (active); in [14], -0.024; in experiment [15], 0.049; in experiment [16], 0.076; in [17], 0.058; in experiment [18] it was -0.024. In addition, the log2 fold change in [19] is -0.06; in experiment [20] it was -0.059.

With TOM1L1 (UniProt O75674), the log2 fold change is -0.025 in experiment [1]; -0.265 (active) in experiment [2]; -0.003 in experiment [3]; -0.069 in experiment [4]; -0.04 in [5]; 0.087 in experiment [6]. Moreover, the log2 fold change is 0.031 in [7]; 0.032 in experiment [8]; 0.06 in experiment [9]; 0.034 in experiment [10]; -0.086 in [11]; 0.102 in experiment [12]. Further, the log2 fold change in experiment [13] is 0.008; in experiment [14] it was 0.018; in experiment [15], -0.034; in experiment [16], 0.092; in [17] it was -0.074; in experiment [18] it was 0.021. For the same target, the log2 fold change was 0.008 in [19] and -0.041 in experiment [20].

In the case of TNFRSF8 (UniProt P28908), the log2 fold change was 0.01 in experiment [1]; -0.089 in experiment [2]; 0.074 in experiment [3]; -0.049 in [4]; 0.032 in [5]; 0.043 in experiment [6]. Besides, the log2 fold change in experiment [7] was 0.014; in experiment [8] it was 0.032; in experiment [9], 0.042; in experiment [10], 0.069; in [11], -0.12; in experiment [12], 0.128. Also, the log2 fold change was 0.106 in experiment [13]; 0.025 in experiment [14]; -0.066 in experiment [15]; -0.078 in experiment [16]; -0.003 in [17]; -0.052 in experiment [18]. Besides, the log2 fold change in [19] is -0.053; in experiment [20] it was -0.025.

As to WDR43 (UniProt Q15061), the log2 fold change in experiment [1] was -0.041; in experiment [2] it was -0.052; in [3] it was -0.013; in experiment [4] it was 0.033; in [5] it was 0.015; in experiment [6], 0.102. Besides, the log2 fold change in [7] is -0.022; in [8] it was 0.013; in experiment [9], 0.005; in experiment [10], -0.024; in [11], 0.023; in experiment [12] it was 0.03. In addition, the log2 fold change in experiment [13] is 0.068; in experiment [14], -0.023; in experiment [15], -0.029; in experiment [16], -0.078; in [17] it was 0.007; in [18], 0.051. In addition, the log2 fold change in [19] is -0.007; in experiment [20] it was -0.027.

In the case of TTC38 (UniProt Q5R3I4), the log2 fold change in experiment [1] was -0.012; in experiment [2] it was 0.021; in [3], 0.038; in experiment [4], 0.034; in experiment [5] it was 0.024; in experiment [6] it was -0.04. Moreover, the log2 fold change is 0.071 in experiment [7]; -0.021 in [8]; 0.05 in experiment [9]; 0.322 in [10]; 0.038 in experiment [11]; 0.113 in experiment [12]. Besides, the log2 fold change in experiment [13] is -0.263; in experiment [14], -0.09; in [15], 0.111; in [16], 0.459 (active); in [17], -0.243; in experiment [18], -0.156. For the same target, the log2 fold change was 0.042 in experiment [19] and 0.313 in experiment [20].

VTA1 (UniProt Q9NP79): the log2 fold change is -0.035 in [1]; 0.081 in [2]; -0.07 in experiment [3]; -0.011 in experiment [4]; -0.109 in experiment [5]; -0.005 in experiment [6]. Besides, the log2 fold change in experiment [7] was 0.035; in experiment [8], 0; in experiment [9], -0.109; in experiment [10] it was 0.033; in experiment [11], -0.029; in [12], 0.018. Moreover, the log2 fold change in [13] is -0.185; in experiment [14] it was -0.045; in [15], 0.036; in experiment [16], 0.036; in [17] it was 0.054; in experiment [18] it was 0.023. Moreover, the log2 fold change was -0.076 in [19] and 0.009 in [20].

Take VDAC1 (UniProt P21796): the log2 fold change was -0.039 in experiment [1]; -0.037 in experiment [2]; 0.006 in [3]; 0.025 in [4]; 0.035 in [5]; -0.005 in [6]. Also, the log2 fold change was 0.02 in experiment [7]; 0.008 in [8]; 0.017 in [9]; 0.02 in [10]; 0.025 in [11]; 0 in experiment [12]. The log2 fold change in [13] is 0.008; in [14], 0.019; in experiment [15], -0.002; in experiment [16], -0.044; in experiment [17], 0.039; in experiment [18], -0.015. The log2 fold change in experiment [19] is -0.019; in [20] it was -0.009.

Values taken from the supplement of paper PMC10849652.
